# PubChem BioAssay (Tox21)
# Inconclusive results are not listed. Active and inactive are the calls of the source. Unless noted, calls follow the shape of the full dose curve.
# Test: qHTS assay to identify small molecule agonists of the NFkB signaling pathway - cell viability counter screen (AID 1159515); also: nearly all actives have a fitted effect of over 55% in size
# Settings: NFkB-bla ME-180 viability, CellTiter-Glo luminescence, 5 h; series mostly up to 61 µM
# In short: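 5 hr compound treatment of NFkB-bla ME-180 cells (2,000/well, seeded overnight beforehand), followed by reporter substrate for 1.5 hr. CellTiter-Glo added afterward; luminescence after 30 min RT.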
row,SMILES,outcome
1,[N-]=[N+]=[N-],inactive
2,Cc1[nH]c(=O)n(C(C)(C)C)c(=O)c1Cl,inactive
3,COC(=O)NC(=S)Nc1ccccc1NC(=S)NC(=O)OC,inactive
4,CCCCN(CCCC)SN(C)C(=O)Oc1cccc2c1OC(C)(C)C2,inactive
5,O=[N+]([O-])c1ccccc1,inactive
6,C=CC(N)=O,inactive
7,c1ccc2c(c1)Oc1ccccc1O2,inactive
8,c1ccc(-c2ccccc2)cc1,inactive
9,CCC12COCN1COC2,inactive
10,Clc1ccccc1Cl,inactive
11,CNC(=O)Oc1ccccc1OC(C)C,inactive
12,CC1OC(C)OC(C)O1 (stereo not drawn),inactive
13,CCCN(CCC)c1c([N+](=O)[O-])cc(C(F)(F)F)cc1[N+](=O)[O-],inactive
14,COP(N)(=O)SC (stereo not drawn),inactive
15,COC(=O)NS(=O)(=O)c1ccc(N)cc1,inactive
16,CN1C(=O)CN=C(c2ccccc2)c2cc(Cl)ccc21,inactive
17,CC(Oc1ccc(Cl)cc1Cl)C(=O)O (stereo not drawn),inactive
18,O=C1CCCN1,inactive

row,SMILES,outcome
1,CN(N=O)c1ccccc1,inactive
2,Cc1ccc(N)cc1N,inactive
3,Nc1ccc(Br)cc1,inactive
4,OC(O)C(Cl)(Cl)Cl,inactive
5,CCCCN(CC)C(=O)SCCC,inactive
6,C=C(C)CCl,inactive
7,CN(C)CCO,inactive
8,O=c1[nH]c2ccccc2c(=O)o1,inactive
9,CC(C)OC(=O)Nc1ccccc1,inactive
10,CON(C)C(=O)Nc1ccc(Cl)c(Cl)c1,inactive
11,Nc1ccc(Oc2ccc(N)cc2)cc1,inactive
12,O=c1n(Cl)c(=O)n(Cl)c(=O)n1Cl,inactive
13,CCOP(OCC)OCC,inactive
14,Clc1ccc(Cl)cc1,inactive
15,CC(C)(C)OOC(=O)c1ccccc1,inactive
16,COc1ccc2c3c1O[C@H]1[C@@H](O)C=C[C@H]4[C@@H](C2)N(C)CC[C@@]341,inactive
17,CCCC1COC(Cn2cncn2)(c2ccc(Cl)cc2Cl)O1 (stereo not drawn),inactive
18,CC(=O)C=C(C)C,inactive

# Test: qHTS assay to identify small molecule agonists of the endoplasmic reticulum stress response signaling pathway (AID 1159516; active = well fitted activation curve with a large enough effect in the signal ratio in the repeat runs, not every such curve was filed as active; the % refers to the signal ratio)
# Settings: ESRE-bla HeLa, ER stress beta-lactamase reporter, 5 h; series mostly up to 61 µM
# In short: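 Reporter HeLa cells (ESRE-beta-lactamase) underwent 5 hr compound incubation at 37 C and 5% CO2 in quantitative HTS format. Detection followed 2 hr of FRET substrate loading at room temperature.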
row,SMILES,outcome
1,[N-]=[N+]=[N-],inactive
2,Cc1[nH]c(=O)n(C(C)(C)C)c(=O)c1Cl,inactive
3,COC(=O)NC(=S)Nc1ccccc1NC(=S)NC(=O)OC,inactive
4,CCCCN(CCCC)SN(C)C(=O)Oc1cccc2c1OC(C)(C)C2,inactive
5,O=[N+]([O-])c1ccccc1,inactive
6,C=CC(N)=O,inactive
7,c1ccc2c(c1)Oc1ccccc1O2,inactive
8,c1ccc(-c2ccccc2)cc1,inactive
9,CCC12COCN1COC2,inactive
10,Clc1ccccc1Cl,inactive
11,CNC(=O)Oc1ccccc1OC(C)C,inactive
12,CC1OC(C)OC(C)O1 (stereo not drawn),inactive
13,CCCN(CCC)c1c([N+](=O)[O-])cc(C(F)(F)F)cc1[N+](=O)[O-],inactive
14,COP(N)(=O)SC (stereo not drawn),inactive
15,COC(=O)NS(=O)(=O)c1ccc(N)cc1,inactive
16,CN1C(=O)CN=C(c2ccccc2)c2cc(Cl)ccc21,inactive
17,CC(Oc1ccc(Cl)cc1Cl)C(=O)O (stereo not drawn),inactive
18,O=C1CCCN1,inactive

row,SMILES,outcome
1,CN(N=O)c1ccccc1,inactive
2,Cc1ccc(N)cc1N,inactive
3,Nc1ccc(Br)cc1,inactive
4,OC(O)C(Cl)(Cl)Cl,inactive
5,CCCCN(CC)C(=O)SCCC,inactive
6,C=C(C)CCl,inactive
7,CN(C)CCO,inactive
8,O=c1[nH]c2ccccc2c(=O)o1,inactive
9,CC(C)OC(=O)Nc1ccccc1,inactive
10,CON(C)C(=O)Nc1ccc(Cl)c(Cl)c1,inactive
11,Nc1ccc(Oc2ccc(N)cc2)cc1,inactive
12,O=c1n(Cl)c(=O)n(Cl)c(=O)n1Cl,inactive
13,CCOP(OCC)OCC,inactive
14,Clc1ccc(Cl)cc1,inactive
15,CC(C)(C)OOC(=O)c1ccccc1,inactive
16,COc1ccc2c3c1O[C@H]1[C@@H](O)C=C[C@H]4[C@@H](C2)N(C)CC[C@@]341,inactive
17,CCCC1COC(Cn2cncn2)(c2ccc(Cl)cc2Cl)O1 (stereo not drawn),inactive
18,CC(=O)C=C(C)C,inactive

# Test: qHTS assay to identify small molecule agonists of the endoplasmic reticulum stress response signaling pathway - cell viability counter screen (AID 1159517);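 also: HeLa cells carrying an ER stress response element beta-lactamase reporter; nearly all actives have a fitted effect of over 50% in size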
# Settings: ESRE-bla HeLa viability, CellTiter-Glo luminescence, 5 h; series mostly up to 61 µM
# In short: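 Luminescence readout: CellTiter-Glo, 30 min RT, same wells as the ESRE-bla reporter read. HeLa ESRE-bla, 1,500 cells/well, o/n 37 C; cpd 5 hr 37 C/5% CO2.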
row,SMILES,outcome
1,[N-]=[N+]=[N-],inactive
2,Cc1[nH]c(=O)n(C(C)(C)C)c(=O)c1Cl,inactive
3,COC(=O)NC(=S)Nc1ccccc1NC(=S)NC(=O)OC,inactive
4,CCCCN(CCCC)SN(C)C(=O)Oc1cccc2c1OC(C)(C)C2,inactive
5,O=[N+]([O-])c1ccccc1,inactive
6,C=CC(N)=O,inactive
7,c1ccc2c(c1)Oc1ccccc1O2,inactive
8,c1ccc(-c2ccccc2)cc1,inactive
9,CCC12COCN1COC2,inactive
10,Clc1ccccc1Cl,inactive
11,CNC(=O)Oc1ccccc1OC(C)C,inactive
12,CC1OC(C)OC(C)O1 (stereo not drawn),inactive
13,CCCN(CCC)c1c([N+](=O)[O-])cc(C(F)(F)F)cc1[N+](=O)[O-],inactive
14,COP(N)(=O)SC (stereo not drawn),inactive
15,COC(=O)NS(=O)(=O)c1ccc(N)cc1,inactive
16,CN1C(=O)CN=C(c2ccccc2)c2cc(Cl)ccc21,inactive
17,CC(Oc1ccc(Cl)cc1Cl)C(=O)O (stereo not drawn),inactive
18,O=C1CCCN1,inactive

row,SMILES,outcome
1,CN(N=O)c1ccccc1,inactive
2,Cc1ccc(N)cc1N,inactive
3,Nc1ccc(Br)cc1,inactive
4,OC(O)C(Cl)(Cl)Cl,inactive
5,CCCCN(CC)C(=O)SCCC,inactive
6,C=C(C)CCl,inactive
7,CN(C)CCO,inactive
8,O=c1[nH]c2ccccc2c(=O)o1,inactive
9,CC(C)OC(=O)Nc1ccccc1,inactive
10,CON(C)C(=O)Nc1ccc(Cl)c(Cl)c1,inactive
11,Nc1ccc(Oc2ccc(N)cc2)cc1,inactive
12,O=c1n(Cl)c(=O)n(Cl)c(=O)n1Cl,inactive
13,CCOP(OCC)OCC,inactive
14,Clc1ccc(Cl)cc1,inactive
15,CC(C)(C)OOC(=O)c1ccccc1,inactive
16,COc1ccc2c3c1O[C@H]1[C@@H](O)C=C[C@H]4[C@@H](C2)N(C)CC[C@@]341,inactive
17,CCCC1COC(Cn2cncn2)(c2ccc(Cl)cc2Cl)O1 (stereo not drawn),inactive
18,CC(=O)C=C(C)C,inactive
